Among the test systems are HCT-15 colon; HT29 colon; SNB-75 CNS; SNB-19 CNS; PC-3 prostate; SK-MEL-5 melanoma; UACC-62 melanoma; LOX IMVI melanoma; SK-MEL-28 melanoma; SK-MEL-2 melanoma; EKVX NSCLC; SN12C renal; UO-31 renal; TK-10 renal; ACHN renal; CAKI-1 renal; A498 renal; CCRF-CEM leukemia; MOLT-4 leukemia; U251 CNS.
Test in all cases: NCI-60 one-dose screen, 48 h (100 = growth as untreated, 0 = no growth, -100 = all killed)
Holding throughout (details): 10 µM unless noted

The results in this text go back to PubChem BioAssay (NCI).

The panel holds about 83,000 compounds, 20% with a hit somewhere; the sample as a whole holds those more often.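 Interpretation: 100, growth as untreated; towards 0, rising growth inhibition; 0, no net growth; 0 to -100, cell death. Compounds scoring below 10 were considered active.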 A number with no mark means an inactive call. Active and inactive are the calls of the source.

`Brc1ccccc1/C=N/Nc1nc(N/N=C/c2ccccc2Br)nc(N2CCOCC2)n1`: the growth in the experiment with HCT-15 colon is 81.1%; in the experiment with HT29 colon, 74%; with SNB-75 CNS, 132%; in the experiment on SNB-19 CNS, 101%; in the experiment with PC-3 prostate it was 84%; in the experiment on SK-MEL-5 melanoma it was 69.6%. The growth with UACC-62 melanoma is 102%; in the experiment on LOX IMVI melanoma it was 103%; with SK-MEL-28 melanoma it was 99.3%; in the experiment with SK-MEL-2 melanoma, 96.3%; in the experiment with EKVX NSCLC, 80.2%; in the experiment on SN12C renal, 98.8%. In addition, the growth is 78.6% with UO-31 renal; 99.4% with TK-10 renal; 93.6% in the experiment with ACHN renal; 109% with CAKI-1 renal; 50.2% in the experiment on A498 renal; 80.1% with CCRF-CEM leukemia. Besides, the growth with MOLT-4 leukemia is 72.6%.
For `NC(N)=Nc1ccc(Oc2cccc(Nc3ccc(Br)c(C(F)(F)F)c3)c2)cc1`, the growth in the experiment with HCT-15 colon was 69.9%; in the experiment with HT29 colon, 11.5%; in the experiment with SNB-75 CNS, 27.1%; in the experiment with SNB-19 CNS, -15.9% (active); with PC-3 prostate it was 1.98% (active); in the experiment on SK-MEL-5 melanoma, 22.5%. Further, the growth in the experiment with UACC-62 melanoma was 7.23% (active); in the experiment on LOX IMVI melanoma it was -97.1% (active); in the experiment with SK-MEL-2 melanoma, 35.6%; in the experiment on EKVX NSCLC, 25.5%; with SN12C renal it was -21.3% (active); in the experiment with UO-31 renal, 75.2%. Also, the growth with TK-10 renal is 54.9%; in the experiment on ACHN renal it was 68.3%; in the experiment on CAKI-1 renal, 39.8%; with A498 renal it was 0.698% (active); in the experiment on CCRF-CEM leukemia, 3.83% (active); with MOLT-4 leukemia, 9.79% (active).
With `NC(N)=Nc1ccc(Oc2cccc(NC(N)=Nc3ccc(Cl)c(C(F)(F)F)c3)c2)cc1`, the growth in the experiment on HCT-15 colon was 84.3%; in the experiment on HT29 colon, 46.7%; in the experiment on SNB-75 CNS, 65%; in the experiment on SNB-19 CNS, 13.9%; in the experiment on PC-3 prostate, 6.36% (active); in the experiment with SK-MEL-5 melanoma, 42%. Besides, the growth in the experiment on UACC-62 melanoma was 47.8%; with LOX IMVI melanoma it was -26.5% (active); in the experiment on SK-MEL-28 melanoma it was 70%; in the experiment on SK-MEL-2 melanoma it was 83%; with EKVX NSCLC it was 64.4%; in the experiment on SN12C renal, 31%. The growth in the experiment on UO-31 renal is 87%; with TK-10 renal, 74%; with ACHN renal, 87.8%; in the experiment on A498 renal it was 54%; with CCRF-CEM leukemia, 61.8%; in the experiment with MOLT-4 leukemia, 51.9%.
Turning to `C#Cc1nc(C(C)=O)cs1`, the growth with HCT-15 colon is 99.4%; in the experiment with HT29 colon it was 110%; in the experiment on SNB-75 CNS it was 85.5%; in the experiment with SNB-19 CNS, 102%; in the experiment with PC-3 prostate, 98.4%; in the experiment on SK-MEL-5 melanoma it was 104%. For the same compound, the growth with UACC-62 melanoma is 94.3%; in the experiment with LOX IMVI melanoma, 94.7%; in the experiment with SK-MEL-28 melanoma, 106%; in the experiment on SK-MEL-2 melanoma, 111%; with EKVX NSCLC, 103%; in the experiment with SN12C renal it was 102%. The growth in the experiment on UO-31 renal is 90.1%; with TK-10 renal, 104%; with ACHN renal, 106%; in the experiment with CAKI-1 renal, 87.2%; in the experiment on A498 renal, 106%; in the experiment on CCRF-CEM leukemia, 96.9%. Also, in the experiment with MOLT-4 leukemia, the growth is 101%.
`CS(=O)(=O)Nc1cc(-c2ccc3ncc(C#N)c(NCc4ccccc4F)c3c2)cnc1Cl`: the growth in the experiment on HCT-15 colon is 8.34% (active); with HT29 colon it was 11%; in the experiment with SNB-19 CNS, 12.8%; with U251 CNS, 11.5%; in the experiment on PC-3 prostate, 6.54% (active); with SK-MEL-5 melanoma, -93.6% (active). In addition, the growth was -20.7% (active) with UACC-62 melanoma; -41.9% (active) with LOX IMVI melanoma; 5.71% (active) in the experiment with SK-MEL-28 melanoma; -52.3% (active) with SK-MEL-2 melanoma; 0.584% (active) with EKVX NSCLC; 16.8% in the experiment with SN12C renal. The growth in the experiment on UO-31 renal was 4.65% (active); in the experiment on TK-10 renal, -11.1% (active); in the experiment with ACHN renal, 10.9%; with CAKI-1 renal, -8.09% (active); in the experiment with A498 renal, -42.9% (active); with CCRF-CEM leukemia, 13.3%. Besides, in the experiment on MOLT-4 leukemia, the growth was -15.8% (active).
With `C=C1CC[C@@H]2[C@](C)(CO)[C@H](O)CC[C@@]2(C)[C@@H]1C/C(O)=C1\CCOC1=O`, the growth in the experiment on HCT-15 colon is 90.9%; in the experiment with HT29 colon it was 96.5%; with SNB-19 CNS, 97.9%; in the experiment on U251 CNS, 88.2%; in the experiment with PC-3 prostate, 99.7%; with SK-MEL-5 melanoma, 101%. For the same compound, the growth in the experiment with UACC-62 melanoma is 88.9%; in the experiment on LOX IMVI melanoma, 72.9%; in the experiment on SK-MEL-28 melanoma, 108%; in the experiment with SK-MEL-2 melanoma, 103%; in the experiment on EKVX NSCLC, 102%; with SN12C renal it was 86.8%. For the same compound, the growth with UO-31 renal was 99.4%; with TK-10 renal, 114%; in the experiment on ACHN renal, 101%; in the experiment on CAKI-1 renal, 101%; with A498 renal, 94.4%; in the experiment with CCRF-CEM leukemia, 60.2%. Moreover, the growth with MOLT-4 leukemia is 104%.
On to `C#Cc1nc(C(=O)NCCC(=O)Nc2ccc(NC(=O)c3ccc(/C=C/C(=O)c4nccn4C)cc3)cc2)cs1`, for which the growth with HCT-15 colon was 16.7%; in the experiment with HT29 colon, 2.68% (active); with SNB-75 CNS, 56.6%; in the experiment with SNB-19 CNS, 35.1%; with PC-3 prostate it was 42.5%; with SK-MEL-5 melanoma, 87%. Also, the growth in the experiment with UACC-62 melanoma is 38.6%; in the experiment on LOX IMVI melanoma, -90.1% (active); in the experiment on SK-MEL-28 melanoma, 84.8%; in the experiment with EKVX NSCLC it was 65.3%; in the experiment on SN12C renal, 14.4%; in the experiment on UO-31 renal, 30.7%. For the same compound, the growth in the experiment with TK-10 renal was 69.9%; in the experiment with ACHN renal, -67.5% (active); in the experiment on CAKI-1 renal it was 38.9%; in the experiment with A498 renal it was 90.5%; with CCRF-CEM leukemia, -21.2% (active); in the experiment with MOLT-4 leukemia, 19.9%.
As to `CCn1c2ccccc2c2cc(-n3nncc3-c3ccccc3)ccc21`, the growth with HCT-15 colon is 8.42% (active); in the experiment with HT29 colon, 2.01% (active); in the experiment with SNB-75 CNS, 27.4%; in the experiment with SNB-19 CNS, 24.1%; in the experiment on PC-3 prostate, 29.1%; with SK-MEL-5 melanoma, -11.7% (active). Besides, the growth with UACC-62 melanoma was 35.5%; with LOX IMVI melanoma, -29.5% (active); in the experiment on SK-MEL-28 melanoma it was 66.4%; with SK-MEL-2 melanoma it was 68.2%; in the experiment with EKVX NSCLC it was 45.5%; with SN12C renal it was 25.4%. For the same compound, the growth with UO-31 renal was 36.8%; in the experiment on TK-10 renal, 90.5%; with ACHN renal, 29.2%; with A498 renal it was -0.537% (active); in the experiment with CCRF-CEM leukemia it was 19.5%; with MOLT-4 leukemia, 12.7%.
